# Measurements from PubChem BioAssay AID624481 (The Scripps Research Institute Molecular Screening Center, 2012).
# Unmarked numbers belong to inactive results. Active and inactive are the calls of the source. No stated cut-off is given here; in the data, active means inhibition above about 50%; inactive means the rest.
# Target: Prolyl endopeptidase-like (Mus musculus) (UniProt Q8C167)
# Assay: purified PREPL inhibitors, PREPL inhibitor project, biochemical, gel-based competitive ABPP, fluorescence, HTS hits (AID 624481)
# Details: at 20 µM, stronger effect = higher value
# Chain of Prolyl endopeptidase-like (Mus musculus) (Q8C167 whole entry, looked up): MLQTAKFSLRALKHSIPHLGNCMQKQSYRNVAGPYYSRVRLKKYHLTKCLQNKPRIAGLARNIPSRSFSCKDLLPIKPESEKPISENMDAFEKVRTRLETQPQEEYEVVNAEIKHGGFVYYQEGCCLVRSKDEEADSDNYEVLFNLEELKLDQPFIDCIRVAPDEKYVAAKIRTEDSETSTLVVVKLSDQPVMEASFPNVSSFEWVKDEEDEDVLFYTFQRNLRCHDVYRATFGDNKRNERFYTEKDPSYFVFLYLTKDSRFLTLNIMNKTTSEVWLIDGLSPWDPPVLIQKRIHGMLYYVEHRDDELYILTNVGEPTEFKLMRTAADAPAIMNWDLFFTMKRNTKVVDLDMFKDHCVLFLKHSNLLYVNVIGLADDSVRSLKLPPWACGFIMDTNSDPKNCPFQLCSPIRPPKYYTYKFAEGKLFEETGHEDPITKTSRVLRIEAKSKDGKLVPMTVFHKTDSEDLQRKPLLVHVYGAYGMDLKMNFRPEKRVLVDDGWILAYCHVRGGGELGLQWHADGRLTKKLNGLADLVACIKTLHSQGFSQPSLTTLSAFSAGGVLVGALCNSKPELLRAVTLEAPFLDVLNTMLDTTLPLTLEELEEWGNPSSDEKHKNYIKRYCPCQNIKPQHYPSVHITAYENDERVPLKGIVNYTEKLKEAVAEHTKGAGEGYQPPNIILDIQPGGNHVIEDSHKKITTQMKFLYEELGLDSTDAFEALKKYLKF
row,Structure (SMILES),inhibition
1,CCN1/C(=C/c2ccc3cc(C)ccc3[n+]2CC)Sc2ccccc21,98% (active)
2,CCC(=O)c1ccc2c(c1)N(CCCN(C)C)c1ccccc1S2,9%
3,CN(CC(=O)Nc1ccccc1Cl)C(=O)c1cccc(S(=O)(=O)N2CCN(Cc3ccccc3)CC2)c1,-6%
4,COc1ccc(C2CC(c3cccc(OC)c3)n3nc(N)nc3N2)cc1 (centres undefined),-18%
5,Cc1cccc(OCC(=O)Nc2ccc(N3CCN(C(=O)c4ccccc4)CC3)cc2)c1C,-8%
6,O=C(CN1CCN(c2ccc(O)cc2)CC1)Nc1cc([N+](=O)[O-])ccc1Cl,-53%
7,C=CC[n+]1c(/C=C2\C=Cc3cc(C)ccc3N2CC)ccc2ccccc21,-26%
8,CNCCC(Oc1ccc(C(F)(F)F)cc1)c1ccccc1 (centres undefined),-58%
9,Oc1sc(C=Nc2ccc(F)cc2)c2ccccc12,20%
10,C[N+](C)(CCCCCC[N+](C)(C)CCCN1C(=O)c2cccc3cccc(c23)C1=O)CCCN1C(=O)c2cccc3cccc(c23)C1=O,-29%
11,O=C(C1=C[C@@H](c2ccc(C(F)(F)F)cc2)C[C@@H](OCc2ccc(CO)cc2)O1)N1CCN(Cc2ccccc2)CC1,-76%
12,O=C(C1=C[C@@H](c2ccc(Br)cc2)C[C@@H](OCc2ccc(CO)cc2)O1)N1CCN(Cc2ccccc2)CC1,-99%
13,c1cncc(N=c2scc(-c3cccc4ccccc34)n2CCCn2ccnc2)c1,-95%
14,c1ccc(N2CCN(c3nc(NCc4ccco4)c4ccccc4n3)CC2)cc1,94% (active)
